Test results reported in PubChem BioAssay (NCI).
About 83,000 compounds went through this panel and 20% of them were active in at least one assay; those are over-represented in the sample as a whole.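 Percent growth is the endpoint: 0 to 100 indicates growth inhibition (40 means 60% inhibition), 0 means no net growth, and negative values indicate cell death.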 A number with no mark means an inactive call. Active and inactive are the calls of the source. Rule for the calls: active = growth percent below 10; inactive = the rest.

How the values were obtained:
Assay in all cases: NCI-60 one-dose screen, 48 h (100 = growth as untreated, 0 = no growth, -100 = all killed)
Details in all cases: 10 µM unless noted
SK-MEL-2 melanoma = test system: SK-MEL-2 melanoma
EKVX NSCLC = test system: EKVX NSCLC
SN12C renal = test system: SN12C renal
UO-31 renal = test system: UO-31 renal
TK-10 renal = test system: TK-10 renal
ACHN renal = test system: ACHN renal
CAKI-1 renal = test system: CAKI-1 renal
A498 renal = test system: A498 renal
CCRF-CEM leukemia = test system: CCRF-CEM leukemia
MOLT-4 leukemia = test system: MOLT-4 leukemia

Structure (SMILES)	growth (SK-MEL-2 melanoma)	growth (EKVX NSCLC)	growth (SN12C renal)	growth (UO-31 renal)	growth (TK-10 renal)	growth (ACHN renal)	growth (CAKI-1 renal)	growth (A498 renal)	growth (CCRF-CEM leukemia)	growth (MOLT-4 leukemia)
Cc1ccc(/C=N\NC(=O)c2[nH]c3ccc(F)cc3c2-c2ccccc2)cc1	23.2%	38%	41.5%	32.1%	72.5%	38.5%	1.21% (active)	19%	18.4%	28.2%
CN1C(=C2C(=O)OC(C)(C)OC2=O)CCC1C(=O)NCc1ccc(Cl)cc1Cl (stereo not given)	91.7%	97.5%	93.3%	85%	93.8%	97%	95%	59.5%	86.4%	94.6%
CCOc1ccc2nc(SCc3nc4n(n3)S(=O)(=O)c3ccccc3N4C)sc2c1	17.9%	14%	22.2%	-46.3% (active)	-8.01% (active)	4.84% (active)	-39.5% (active)	-25.8% (active)	3.93% (active)	4.81% (active)
Cc1nc2ccccc2c(/C=C/c2ccccc2)c1C(=O)/C=C/c1ccc(C(F)(F)F)cc1	-22.5% (active)	-28.8% (active)	-61.5% (active)	-96.9% (active)	-51.2% (active)	-98.4% (active)	-76.6% (active)	-59.4% (active)	9.14% (active)	4.69% (active)
Cc1nn(-c2ccccc2)c(-n2ccnc2)c1/C=N/Nc1nc(-c2ccc(Cl)c(Cl)c2)cs1	83.7%	30.8%	31.3%	49.6%	2.74% (active)	39.9%	24.9%	43.5%	26.1%	32.3%
COc1ccc2c(c1)/C(=C/c1sc(=S)n(Cc3ccco3)c1O)C=N2	27%	60.2%	32.7%	58.6%	77.6%	40.6%	39.3%	-9.18% (active)	18.3%	29.2%
COC(=O)C(Cc1ccccc1)NC(=O)NC(=O)NC(=O)CI (stereo not given)	94.9%	103%	17.2%	34.7%	75.9%	75.7%	-69.3% (active)	124%	-50.8% (active)	-30.7% (active)
COc1cc2oc(-c3ccc(O)cc3)cc(=O)c2c(O)c1-c1c(OC)cc(O)c2c(=O)cc(-c3ccc(O)cc3)oc12	51.9%	85.5%	15.8%	14.6%	75.3%	49.4%	26.9%	83.9%	44.9%	32.6%
COc1ccc2cc(C(C)C(=O)Nc3ccc(-c4n[nH]c(=S)n4C4CCCCC4)cc3)ccc2c1 (stereo not given)	77%	70.5%	73.4%	-79.3% (active)	95.9%	73.4%	44.7%	77.3%	64.4%	55.9%
O=C(/C=C/c1cccc2ccccc12)c1ccc(NC(=O)c2ccccc2CN2C(=O)c3ccccc3C2=O)cc1	95.5%	81.4%	80.3%	50.7%	100%	73%	37.9%	88.5%	39.7%	51.2%
CC1CN(C2CCCCC2)C(=S)N(c2ccccc2)C1=O (stereo not given)	122%	101%	111%	97.7%	116%	110%	97.9%	95.4%	93.8%	70.4%
CCOC(=O)/C=C1\S/C(=N\Nc2ccc([N+](=O)[O-])cc2[N+](=O)[O-])N(Cc2ccccc2)C1=O	102%	86.4%	57.3%	66.4%	115%	84.3%	81.1%	70.4%	39.6%	67.5%
CC(C)C(=O)Nc1ccc(-c2nc(-c3cccc(OCCN4CCOCC4)c3)c(-c3ccnc(Br)c3)[nH]2)cc1	36.2%	77.2%	70.5%	12.4%	85.3%	58.7%	44%	54.7%	29%	10.6%
O=C(Nc1ccc(Br)cc1F)c1cc(Br)ccc1O	-25.4% (active)	9.76% (active)	-10.9% (active)	-11% (active)	15.3%	-0.439% (active)	2.12% (active)	-42% (active)	20.9%	1.26% (active)
CCCCCCNC(=O)Oc1ccc(/C(=C(\C)c2ccc(Cl)cc2)c2ccc(OCCCN(C)C)cc2)cc1	92.1%	83%	90%	55.4%	75.8%	94.3%	96.2%	85.7%	70.7%	37.3%
Cc1[nH]c(C(=O)Nc2ccc(C(=O)NCCN)cc2OC(C)C)c(Cl)c1Cl	98.6%	87.6%	48.1%	57.1%	-21.6% (active)	40.7%	14.2%	67.4%	-10.5% (active)	-27.7% (active)
O=C(N/N=C/[C@@H](O)[C@H](O)[C@H](O)CO)c1ccc(NC(=O)c2cccnc2)cc1	120%	100%	97.1%	82.9%	106%	101%	96.1%	102%	98.5%	113%
COc1ccc(CNC(=O)C(=O)[C@H](Cc2ccccc2)NC(=O)c2[nH]c3ccccc3c(=O)c2C)cc1	109%	95.5%	86.6%	97.4%	98.8%	100%	94.4%	100%	110%	97.7%
CCCCOc1nc2ccc(OC)cc2cc1-c1cc(-c2ccc(Cl)cc2)nc(-c2ccc(Cl)cc2)c1	103%	98.2%	101%	90%	104%	96.3%	104%	83.5%	103%	113%
CN1CCN(c2ccc(-c3ccc4ncc(C#N)c(Nc5ccc(F)c(Cl)c5)c4c3)cc2)CC1	48.3%	54.4%	59.9%	30.4%	36.3%	18.9%	33.8%	-7.38% (active)	13.1%	35.7%
